Measured values from PubChem BioAssay (Tox21).
Inconclusive results are not listed. Where a call stands in place of a potency, no number is given. The source made the active and inactive calls. Unless noted, the call rests on the fitted dose curve; in most records, active means well fitted curve in the direction sought with a large enough effect in the repeat runs; inconclusive means weak or mixed curves; inactive means no such curve, though single readings can be large; an effect the other way counts as inactive or inconclusive.

How the values were obtained:
[1] = target: Estrogen receptor beta (Homo sapiens) (UniProt Q92731); test: qHTS assay to identify small molecule agonists of the estrogen receptor beta (ER-beta) signaling pathway (AID 1259377; active means well fitted activation curve with a large enough effect in the signal ratio in the repeat runs, not every such curve was filed as active; the % refers to the signal ratio; further: potency means the concentration at half of the fitted maximal effect)
Sequence of Estrogen receptor beta (Homo sapiens) (Q92731 whole entry, looked up): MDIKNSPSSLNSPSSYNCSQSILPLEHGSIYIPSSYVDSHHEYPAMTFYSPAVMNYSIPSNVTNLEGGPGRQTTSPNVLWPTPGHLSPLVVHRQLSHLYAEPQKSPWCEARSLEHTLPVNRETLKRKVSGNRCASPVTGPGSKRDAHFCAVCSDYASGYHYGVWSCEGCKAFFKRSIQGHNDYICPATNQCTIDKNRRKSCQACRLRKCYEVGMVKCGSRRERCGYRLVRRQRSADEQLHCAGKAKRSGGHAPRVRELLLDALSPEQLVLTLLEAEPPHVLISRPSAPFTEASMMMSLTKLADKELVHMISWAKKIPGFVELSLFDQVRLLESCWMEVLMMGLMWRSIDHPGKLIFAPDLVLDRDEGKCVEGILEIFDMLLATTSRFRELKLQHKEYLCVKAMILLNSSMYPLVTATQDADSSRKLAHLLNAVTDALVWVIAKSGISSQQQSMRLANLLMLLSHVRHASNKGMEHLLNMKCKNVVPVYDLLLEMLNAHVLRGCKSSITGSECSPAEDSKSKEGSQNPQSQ
Procedure, shortened: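 In HEK293T cells bearing a UAS-beta-lactamase reporter under ER-beta control, DMSO-delivered compounds were incubated for 16 hr at 37C. Activity was detected as fluorescence 2 hours after LiveBLAzer B/G FRET substrate addition.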

[2] = qHTS assay to identify small molecule agonists of the androgen receptor (AR) signaling pathway in the presence of an antagonist - cell viability counter screen (AID 1259379);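 further: MDA-kb2 human breast cancer cells carrying an MMTV luciferase reporter; series mostly up to about 92 µM; nearly all actives have a fitted effect of over 25% in size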
Procedure, shortened: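 In MDA-kb2 cells (human breast carcinoma, MMTV-luciferase), compounds at 15 concentrations plus 3.0uM nilutamide; 16 hr, 37C, 0% CO2; CellTiter-Fluor fluorescence read for viability.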

[3] = target: Estrogen receptor (Homo sapiens) (UniProt P03372); test: qHTS assay to identify small molecule agonists of the estrogen receptor alpha (ER-alpha) signaling pathway in the presence of an antagonist (AID 1259383; calls by dose curve; further: top concentration of the series differs between compounds; nearly all actives have a fitted effect of over 15% in size)
Sequence of Estrogen receptor (Homo sapiens) (P03372 whole entry, looked up): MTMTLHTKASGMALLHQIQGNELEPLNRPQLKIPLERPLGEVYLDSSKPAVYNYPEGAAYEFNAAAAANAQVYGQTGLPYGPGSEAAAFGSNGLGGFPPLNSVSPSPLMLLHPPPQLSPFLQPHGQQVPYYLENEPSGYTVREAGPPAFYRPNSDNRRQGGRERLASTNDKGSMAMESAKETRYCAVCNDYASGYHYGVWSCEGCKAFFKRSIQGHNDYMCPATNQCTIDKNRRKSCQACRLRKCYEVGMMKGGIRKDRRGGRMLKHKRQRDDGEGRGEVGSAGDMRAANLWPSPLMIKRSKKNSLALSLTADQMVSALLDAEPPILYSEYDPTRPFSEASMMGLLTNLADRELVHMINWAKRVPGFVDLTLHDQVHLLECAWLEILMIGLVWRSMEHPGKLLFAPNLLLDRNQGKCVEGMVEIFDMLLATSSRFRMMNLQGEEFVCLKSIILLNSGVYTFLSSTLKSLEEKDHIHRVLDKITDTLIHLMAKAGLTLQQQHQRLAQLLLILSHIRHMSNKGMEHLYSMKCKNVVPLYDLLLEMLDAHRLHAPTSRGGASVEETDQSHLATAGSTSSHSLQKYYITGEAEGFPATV
Procedure, shortened: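 In VM7Luc4E2 cells, 4,000 per well, compounds at 15 concentrations were co-incubated 22hr at 37C with 10.0nM final ICI-182,780. Luminescence from the stably transfected 4×ERE-luciferase reporter was recorded 30min after ONE-Glo addition.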

[4] = qHTS assay to identify small molecule agonists or antagonists of the thyroid stimulating hormone receptor (TSHR) signaling pathway - wild type cell line counter screen (AID 1259384; calls by dose curve)
Procedure, shortened: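 Counter screen in untransfected Hek293: compounds (15-point titration, triplicate) plus phosphodiesterase inhibitor Ro20-1724 added after 18 h plating; 30 min RT. Intracellular cAMP via competitive d2/cryptate immunoassay, 1 h incubation.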

[5] = target: Thyrotropin receptor (Homo sapiens) (UniProt P16473); test: qHTS assay to identify small molecule antagonists of the thyroid stimulating hormone receptor (TSHR) signaling pathway (AID 1259385; calls by dose curve; further: nearly all actives have a fitted effect of over 20% in size)
Sequence of Thyrotropin receptor (Homo sapiens) (P16473 whole entry, looked up): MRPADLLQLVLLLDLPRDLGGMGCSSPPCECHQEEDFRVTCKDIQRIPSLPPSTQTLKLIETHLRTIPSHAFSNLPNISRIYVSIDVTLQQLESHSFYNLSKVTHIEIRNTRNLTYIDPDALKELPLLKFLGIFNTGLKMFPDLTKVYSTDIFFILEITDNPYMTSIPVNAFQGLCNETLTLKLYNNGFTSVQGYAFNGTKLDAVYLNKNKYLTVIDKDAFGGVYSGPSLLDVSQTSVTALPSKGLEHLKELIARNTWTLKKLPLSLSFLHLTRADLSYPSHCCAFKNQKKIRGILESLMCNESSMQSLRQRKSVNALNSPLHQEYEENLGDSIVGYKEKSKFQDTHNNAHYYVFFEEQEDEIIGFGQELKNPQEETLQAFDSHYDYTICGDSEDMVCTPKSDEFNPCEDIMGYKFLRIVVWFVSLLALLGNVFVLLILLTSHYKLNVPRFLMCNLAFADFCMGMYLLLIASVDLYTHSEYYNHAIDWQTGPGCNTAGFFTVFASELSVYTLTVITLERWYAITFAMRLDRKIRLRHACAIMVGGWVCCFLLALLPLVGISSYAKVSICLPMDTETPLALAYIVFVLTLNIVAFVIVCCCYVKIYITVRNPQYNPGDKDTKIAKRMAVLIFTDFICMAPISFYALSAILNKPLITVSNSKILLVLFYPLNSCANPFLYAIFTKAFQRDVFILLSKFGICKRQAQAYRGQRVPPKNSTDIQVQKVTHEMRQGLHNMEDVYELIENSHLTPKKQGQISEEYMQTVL
Procedure, shortened: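 Antagonist mode: compound-treated TSHR-expressing HEK293 cells were stimulated with 1.5 ng/mL TSH (final) in presence of Ro20-1724 for 30 min at RT. HTRF cAMP detection after 1 h; each compound tested at 15 concentrations, triplicate.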

[6] = qHTS assay to identify small molecule agonists of the estrogen receptor alpha (ER-alpha) signaling pathway in the presence of an antagonist - cell viability counter screen (AID 1259386);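 further: series mostly up to about 92 µM; cells exposed to compounds for 22 h at 37 °C before the viability read; nearly all actives have a fitted effect of over 30% in size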
Procedure, shortened: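 Fluorescent CellTiter-Fluor viability signal from VM7Luc4E2 cells, with the reagent added during the final hour of a 22hr compound exposure at 37C in the presence of 10.0nM ICI-182,780.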

[7] = target: Progesterone receptor (Homo sapiens) (UniProt P06401); test: qHTS assay to identify small molecule antagonists of the progesterone receptor (PR) signaling pathway (AID 1346795; active means well fitted inhibition curve with a large enough effect in the signal ratio in the repeat runs, not every such curve was filed as active; the % refers to the signal ratio)
Sequence of Progesterone receptor (Homo sapiens) (P06401 whole entry, looked up): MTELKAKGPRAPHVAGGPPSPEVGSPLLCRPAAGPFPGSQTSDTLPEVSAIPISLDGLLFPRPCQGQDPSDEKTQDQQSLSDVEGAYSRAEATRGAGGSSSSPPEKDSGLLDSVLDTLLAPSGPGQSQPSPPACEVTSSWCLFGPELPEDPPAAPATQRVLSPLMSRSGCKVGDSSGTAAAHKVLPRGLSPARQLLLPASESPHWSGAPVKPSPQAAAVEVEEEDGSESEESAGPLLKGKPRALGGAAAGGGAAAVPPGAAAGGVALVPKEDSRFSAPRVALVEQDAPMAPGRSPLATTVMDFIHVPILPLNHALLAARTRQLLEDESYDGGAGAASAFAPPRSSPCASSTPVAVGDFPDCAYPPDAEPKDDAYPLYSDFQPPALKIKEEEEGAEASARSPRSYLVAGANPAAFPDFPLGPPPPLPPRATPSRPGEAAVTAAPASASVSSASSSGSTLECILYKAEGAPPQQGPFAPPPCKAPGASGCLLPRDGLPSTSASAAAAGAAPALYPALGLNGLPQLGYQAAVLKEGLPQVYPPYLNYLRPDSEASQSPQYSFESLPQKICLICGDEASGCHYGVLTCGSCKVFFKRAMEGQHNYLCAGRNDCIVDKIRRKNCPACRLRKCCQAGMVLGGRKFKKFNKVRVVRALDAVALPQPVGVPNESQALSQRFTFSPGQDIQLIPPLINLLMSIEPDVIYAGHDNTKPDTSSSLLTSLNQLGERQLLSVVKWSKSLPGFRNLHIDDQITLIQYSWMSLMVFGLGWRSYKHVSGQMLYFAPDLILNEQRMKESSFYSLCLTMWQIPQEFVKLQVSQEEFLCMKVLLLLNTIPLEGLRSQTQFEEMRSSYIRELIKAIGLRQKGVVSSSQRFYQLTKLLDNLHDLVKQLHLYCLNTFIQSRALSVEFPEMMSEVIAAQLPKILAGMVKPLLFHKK
Procedure, shortened: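 Inhibition of R5020-induced (1 nM final) beta-lactamase reporter signal in PR-UAS-bla HEK293T cells was scored by FRET fluorescence after overnight (16 hr) compound treatment.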

[8] = qHTS assay to identify small molecule agonists of the progesterone receptor (PR) signaling pathway - cell viability counter screen (AID 1346799; calls by dose curve; further: nearly all actives have a fitted effect of over 45% in size; further: potency means the concentration at half of the fitted maximal effect)
Procedure, shortened: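 Cytotoxicity in PR-bla HEK293T cells: 16 h compound, 37C; CellTiter-Glo added post-FRET read; luminescence after 30 min RT.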

[9] = qHTS assay to identify small molecule antagonists of the TGF-beta/Smad signaling pathway - cell viability counter screen (AID 1346824); further: nearly all actives have a fitted effect of over 50% in size
Procedure, shortened: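 Cytotoxicity counter-screen run in the same wells as the beta-lactamase Smad reporter read: CellTiter-Glo luminescence after 30 min at room temperature. HEK 293T SBE-bla cells had 5 hr compound exposure at 37 C with TGF-beta1 (0.25 ng/mL stock).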

[10] = qHTS assay to identify small molecule agonists of the TGF-beta/Smad signaling pathway - cell viability counter screen (AID 1346829); further: top concentration of the series differs between compounds; nearly all actives have a fitted effect of over 45% in size
Procedure, shortened: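 SBE-bla HEK 293T cells plated overnight, compound exposure 5 hr at 37 C. Viability read in the same wells by CellTiter-Glo luminescence after 30 min at room temperature, following the beta-lactamase read.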

[11] = qHTS assay to identify small molecule agonists of the TGF-beta/Smad signaling pathway (AID 1346859; active means well fitted activation curve with a large enough effect in the signal ratio in the repeat runs, not every such curve was filed as active; the % refers to the signal ratio; further: series mostly up to about 77 µM)
Procedure, shortened: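 Stable Smad binding element-beta-lactamase HEK 293T cells; 5 hr compound exposure at 37 C under 5% CO2; 2 hr room-temperature substrate step; fluorescence excited at 405 nm, collected at 460 nm and 530 nm.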

[12] = target: Thyrotropin-releasing hormone receptor (Homo sapiens) (UniProt P34981); test: qHTS assay to identify small molecule antagonists of the thyrotropin-releasing hormone receptor (TRHR) signaling pathway (AID 1346877; active means well fitted inhibition curve with a large enough effect in the repeat runs, not every such curve was filed as active; further: series mostly up to about 51 µM)
Sequence of Thyrotropin-releasing hormone receptor (Homo sapiens) (P34981 whole entry, looked up): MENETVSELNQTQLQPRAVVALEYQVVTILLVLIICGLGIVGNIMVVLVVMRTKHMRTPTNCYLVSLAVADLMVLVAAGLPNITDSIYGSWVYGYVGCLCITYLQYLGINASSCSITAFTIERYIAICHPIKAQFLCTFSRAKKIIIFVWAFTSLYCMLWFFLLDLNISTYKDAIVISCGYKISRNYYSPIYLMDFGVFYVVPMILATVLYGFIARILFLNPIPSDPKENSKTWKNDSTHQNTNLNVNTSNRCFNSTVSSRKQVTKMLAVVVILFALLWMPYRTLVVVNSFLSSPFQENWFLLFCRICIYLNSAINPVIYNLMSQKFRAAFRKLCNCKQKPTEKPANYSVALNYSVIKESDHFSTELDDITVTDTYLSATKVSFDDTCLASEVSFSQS
Procedure, shortened: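 In this cell-based calcium flux format, HEK293 cells expressing TRHR received test compound for 5 min before the agonist TRH (1 nM final). Dye loading lasted 2 h at 37 °C.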

[13] = target: Thyrotropin-releasing hormone receptor (Homo sapiens) (UniProt P34981); test: qHTS assay to identify small molecule agonists of the thyrotropin-releasing hormone receptor (TRHR) signaling pathway (AID 1346891; calls by dose curve; further: series mostly up to about 58 µM)
Procedure, shortened: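 In 1536-format, 1500 TRHR-Hek293 cells per well grew 18 h, took up calcium dye for 2 h at 37 °C, received compound, and were read kinetically; 15-point titrations, triplicates.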

[14] = Human pregnane X receptor (PXR) small molecule agonists, qHTS cell viability counter screen (AID 1346977); further: nearly all actives have a fitted effect of over 50% in size
Procedure, shortened: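 Readout is CellTiter-Fluor fluorescence from PXR-Luc HepG2 cells. Plated cells rested 5hr, then were treated with compounds for 24hr at 37C and 5% CO2, with reagent present during the last hour.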

[15] = qHTS assay to identify small molecule antagonists of the estrogen receptor beta (ER-beta) signaling pathway - cell viability counter screen (AID 1259382);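 further: HEK293T cells carrying ER-beta-UAS-bla reporter stimulated with estradiol; series mostly up to about 92 µM; nearly all actives have a fitted effect of over 55% in size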
Procedure, shortened: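 Tox21 10K library tested in qHTS format on ER-beta-bla HEK293T cells stimulated with 1nM E2; 16 hr treatment at 37C. Same-well CellTiter-Glo luminescence served as the cell viability measure.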

[16] = target: Progesterone receptor (Homo sapiens) (UniProt P06401); test: qHTS assay to identify small molecule agonists of the progesterone receptor (PR) signaling pathway (AID 1346784; calls by dose curve; further: nearly all actives have a fitted effect of over 30% in size; further: potency means the concentration at half of the fitted maximal effect)
Procedure, shortened: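 Using charcoal-stripped serum (2%) to limit endogenous steroids, PR-UAS-bla HEK 293T cells received compounds for 16 hr at 37C after 6 hr plating; beta-lactamase FRET fluorescence was recorded following 2 hr substrate loading at room temperature.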

[17] = qHTS assay to identify small molecule antagonists of the progesterone receptor (PR) signaling pathway - cell viability counter screen (AID 1346798); further: series mostly up to about 92 µM; nearly all actives have a fitted effect of over 50% in size
Procedure, shortened: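 ATP content as viability readout: CellTiter-Glo luminescence, 30 min room temperature, in PR-UAS-bla HEK293T cells after 16 hr compound/R5020 treatment at 37C and 5% CO2.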

[18] = qHTS assay to identify small molecule agonists of the estrogen receptor beta (ER-beta) signaling pathway - cell viability counter screen (AID 1259380); further: nearly all actives have a fitted effect of over 30% in size
Procedure, shortened: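 Viability of ER-beta-UAS-bla HEK293T cells was determined by CellTiter-Glo luminescence following 16 hr treatment with test compounds at 37C.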

[19] = target: Androgen receptor (Homo sapiens) (UniProt P10275); test: qHTS assay to identify small molecule agonists of the androgen receptor (AR) signaling pathway in the presence of an antagonist (AID 1259381; calls by dose curve; further: nearly all actives have a fitted effect of over 15% in size)
Sequence of Androgen receptor (Homo sapiens) (P10275 whole entry, looked up): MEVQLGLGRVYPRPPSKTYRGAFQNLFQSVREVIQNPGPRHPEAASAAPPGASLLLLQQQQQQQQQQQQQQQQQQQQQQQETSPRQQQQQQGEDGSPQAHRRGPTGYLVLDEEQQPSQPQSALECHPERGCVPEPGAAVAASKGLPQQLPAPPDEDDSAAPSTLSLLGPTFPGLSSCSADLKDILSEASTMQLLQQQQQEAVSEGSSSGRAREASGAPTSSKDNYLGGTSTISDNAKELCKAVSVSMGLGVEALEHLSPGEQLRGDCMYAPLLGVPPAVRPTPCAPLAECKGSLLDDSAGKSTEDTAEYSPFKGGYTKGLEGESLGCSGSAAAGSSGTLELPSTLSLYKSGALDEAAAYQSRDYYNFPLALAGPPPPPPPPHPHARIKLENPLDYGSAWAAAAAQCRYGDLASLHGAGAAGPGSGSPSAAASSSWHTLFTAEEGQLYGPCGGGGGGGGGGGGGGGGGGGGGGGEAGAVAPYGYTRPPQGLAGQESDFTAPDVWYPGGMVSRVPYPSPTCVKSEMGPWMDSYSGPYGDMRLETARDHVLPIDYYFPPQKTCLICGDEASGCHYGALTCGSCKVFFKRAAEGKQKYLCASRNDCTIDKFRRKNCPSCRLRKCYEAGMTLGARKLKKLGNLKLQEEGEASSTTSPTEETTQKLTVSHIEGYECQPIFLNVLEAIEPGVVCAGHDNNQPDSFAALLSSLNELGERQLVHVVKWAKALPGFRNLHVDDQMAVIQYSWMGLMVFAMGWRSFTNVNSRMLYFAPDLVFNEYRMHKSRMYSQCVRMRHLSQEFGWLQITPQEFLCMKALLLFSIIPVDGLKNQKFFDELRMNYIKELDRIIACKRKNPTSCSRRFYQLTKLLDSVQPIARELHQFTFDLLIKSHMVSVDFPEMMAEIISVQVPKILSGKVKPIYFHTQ
Procedure, shortened: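 Here, 15-concentration compound series were pin-transferred onto MDA-kb2 MMTV-luciferase cells already dosed with nilutamide (3.0uM final). After 16hr at 37C, ONE-Glo was added and luminescence read 30min later at room temperature.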

Structure (SMILES) | Potency [1] | Potency [2] | Potency [3] | outcome [4] | Potency [5] | Potency [6] | Potency [7] | Potency [8] | Potency [9] | Potency [10] | outcome [11] | Potency [12] | outcome [13] | Potency [14] | Potency [15] | Potency [16] | Potency [17] | Potency [18] | Potency [19]
CC(Oc1cc(Cl)c(Cl)cc1Cl)C(=O)O (stereo not drawn) | inactive | inactive | inactive | inactive | inactive | inactive | inactive | 48.7 µM (active) | inactive | inactive | inactive | inactive | inactive | inactive | – | – | – | – | –
C[C@H](N)[C@H](O)c1ccc(O)c(O)c1 | inactive | inactive | inactive | – | – | inactive | inactive | inactive | – | inactive | inactive | inactive | inactive | inactive | inactive | inactive | inactive | – | –
CN1CC[C@]23c4c5ccc(O)c4O[C@H]2[C@@H](O)CC[C@H]3[C@H]1C5 | inactive | inactive | inactive | – | – | inactive | inactive | – | inactive | inactive | inactive | inactive | inactive | inactive | inactive | inactive | inactive | inactive | –
CC(=O)NNc1ccccc1 | inactive | inactive | – | inactive | – | inactive | – | – | inactive | inactive | inactive | – | – | inactive | – | inactive | – | – | inactive
COc1cc(CC#N)cc(OC)c1OC | inactive | inactive | – | inactive | inactive | – | inactive | inactive | inactive | inactive | inactive | inactive | inactive | inactive | inactive | inactive | inactive | inactive | inactive
C[C@]12CC[C@H]3[C@@H](CCC4=CC(=O)CC[C@@H]43)[C@@H]1CC[C@@H]2OC(=O)CCc1ccccc1 | 3.35 µM (active) | inactive | – | inactive | inactive | inactive | – | – | inactive | inactive | inactive | – | – | inactive | inactive | 1.5 µM (active) | inactive | inactive | –
